Most compounds without a hit are left out; they make up all but 2.5% or so of the library.
HDAC3 inhib = HDAC3 deacetylase inhibitors, primary screen, biochemical, fluorescence, cell-free homogeneous; Histone deacetylase 3 (Homo sapiens), O15379; recombinant HDAC3, fluorogenic peptide/trypsin coupled; inhibition, % at 8.3 µM; hit rate 0.15% among 320,000; AID 2718, 2010; in the data active = inhibition above about 26%, passing the limit was not always enough
PHOSPHO1 block = PubChem AID 1565. Phosphoethanolamine/phosphocholine phosphatase (Homo sapiens), Q8TCT1. recombinant PHOSPHO1, absorbance phosphatase assay. inhibition, % at 13.3 µM. hit rate 1.1% among 290,000; in the data active = inhibition above about 60%
Target sequence (Q8TCT1 whole entry, looked up): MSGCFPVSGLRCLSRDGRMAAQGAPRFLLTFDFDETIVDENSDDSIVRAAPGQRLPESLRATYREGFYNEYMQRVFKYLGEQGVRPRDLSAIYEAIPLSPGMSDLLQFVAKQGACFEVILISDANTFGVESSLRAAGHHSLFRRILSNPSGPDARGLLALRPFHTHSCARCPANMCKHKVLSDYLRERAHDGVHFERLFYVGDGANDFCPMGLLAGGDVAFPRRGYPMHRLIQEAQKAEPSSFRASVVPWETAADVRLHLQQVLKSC
p97 ATPase inh = inhibitors of human p97 ATPase, primary screen, biochemical. Transitional endoplasmic reticulum ATPase (Homo sapiens), P55072. recombinant p97 ATPase, Kinase-Glo ATP luminescence, 3 h. inhibition, % at 8 µM. hit rate 0.42% among 220,000; in the data active = inhibition above about 15%;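 note: 0% = DMSO vehicle and 100% = wells lacking enzyme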
UBC9 SUMO inh = inhibitors of in vitro SUMOylation cascade, primary screen, biochemical, HTRF, uHTS. HTRF SUMOylation assay, SAE1/SAE2 + UBC9. inhibition, % at 35 µM. hit rate 0.36% among 290,000. AID 2006, 2009; in the data active = inhibition above about 50%, passing the limit was not always enough
Target sequence (P63279 whole entry, looked up): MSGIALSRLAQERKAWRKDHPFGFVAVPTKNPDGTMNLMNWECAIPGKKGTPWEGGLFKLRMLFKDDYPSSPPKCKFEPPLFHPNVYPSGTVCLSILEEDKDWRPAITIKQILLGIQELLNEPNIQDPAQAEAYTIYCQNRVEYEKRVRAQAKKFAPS
G6PDH counter = L. mesenteroides G6PDH inhibitors, counter-screen for G6PDH-coupled screening assays, biochemical, Leuconostoc mesenteroides enzyme. Purified L. mesenteroides G6PDH, diaphorase/resazurin coupled fluorescence, 45 min. hit rate 0.12% among 200,000. inhibition, % at 5 µM. glucose-6-phosphate dehydrogenase [Leuconostoc mesenteroides]; in the data active = inhibition above about 50%
PfM18AAP inh = PfM18AAP inhibitors, malaria aminopeptidase, primary screen, biochemical, QFRET, recombinant enzyme; H-Glu-NHMec fluorogenic cleavage; inhibition, % at 7.35 µM; hit rate 1.2% among 290,000; AID 1822, 2009;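 active = inhibition above the campaign mean inhibition over all tested compounds plus 3 SD, cut at about 28% in these data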;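 note: 0% = plate median of test compound wells and 100% = 2 mM ZnCl2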
Numbers without * were called inactive; u = inconclusive; x = not tested or not shown.

SMILES	HDAC3 inhib	PHOSPHO1 block	p97 ATPase inh	UBC9 SUMO inh	G6PDH counter	PfM18AAP inh
COc1cc(C(C)=O)ccc1OCC(=O)OCCCOC(=O)COc1ccc(C(C)=O)cc1OC	0	24	x	-2	x	-2
CCn1c(SCC(=O)Nc2ccc3c(c2)OCO3)nc2c1c(=O)n(C)c(=O)n2C	2	-12	-7	25	8	-13
CCCCNC(=O)c1sc(=S)n(-c2ccccc2OC)c1N	4	69*	-2	4	14	-2
COc1ccc(-c2cn(-c3ccccc3)c3[n+]2CCS3)cc1	5	-10	4	-4	-5	-5
CN(C)c1ccc(C2C=C(c3ccc(Cl)cc3OC(F)F)Nc3ncnn32)cc1 (configuration not stated)	12	67*	x	14	-30	x
CN(C)CCCNS(=O)(=O)c1ccc(N2CCC(c3ccc(Cl)cc3)=N2)cc1	-224	3	1	65*	9	11
O=C(COC(=O)c1ccc(OC(F)F)cc1)NCCC1=CCCCC1	3	x	x	x	x	x
COc1cccc(Nc2nc(-c3sc(NC(=O)CC(C)C)nc3C)cs2)c1	7	104*	-1	24	1	4
COc1ccc(CNC(=O)c2nccnc2CO)cc1	-4	37	x	8	x	-7
Cc1cc(C)c(C)c(S(=O)(=O)N2CCC(C(=O)Nc3ccc(S(=O)(=O)N4CCOCC4)cc3)CC2)c1C	2	-26	x	-6	x	1
O=C1C(=O)N(CCCN2CCOCC2)C(c2ccc([N+](=O)[O-])cc2)/C1=C(/O)c1ccc2c(c1)OCO2 (configuration not stated)	x	31	x	16	x	31*
CC1(C)Cc2c(c(N3CCCC3)[nH]c(=S)c2C#N)CO1	2	67*	3	-4	4	0
CCN(CC)S(=O)(=O)c1cccc(NC(=O)COC(=O)CCC(=O)c2cccs2)c1	4	73*	1	-5	10	-2
COCCn1c(SC(C(=O)Nc2cc(C)ccc2OC)c2ccccc2)nnc1-c1ccc(Cl)cc1 (configuration not stated)	-1	63*	3	-22	-2	0
O=C1CCC(=O)N1c1cccc(OS(=O)(=O)c2ccccc2)c1	2	-3	6	2	3	36*
O=C(Nc1ccccc1)c1cn(CCBr)cn1	3	x	x	x	x	x
O=[N+]([O-])c1ccc(Cl)c(/C=N/n2c(C3CCCCC3)n[nH]c2=S)c1	5	103*	6	8	2	12
O=C(CSc1nnc(-c2ccccc2)o1)NC1CCCC1	1	x	x	x	x	x
CCCCN(C(=O)c1ccc2c(c1)S(=O)(=O)N=C1CCCCCN12)c1c(N)n(CCCC)c(=O)[nH]c1=O	6	x	x	x	x	x
CC1CCC(NC(=O)CCS(=O)(=O)c2ccc3c(c2)CCN3C(=O)C2CC2)CC1 (configuration not stated)	u	14	x	20	x	-14
OCCNCCNCc1ccccc1OCc1ccccc1	-3	44	10	12	14	1
Cc1ccc(NCc2nnc(SCC(=O)O)n2-c2ccc(C)cc2)cc1	0	67*	3	-1	22	-2
C=CC[C@H](CC(=O)NCCO)C(=O)N[C@@H](COC(=O)[C@H](CC=C)CC(=O)OC(C)(C)C)Cc1ccccc1	2	x	x	x	x	x
CCCCn1c(NC(=O)c2ccccc2)c(C#N)c2nc3ccccc3nc21	x	33	40*	98*	47	19
CCOc1ccc(Nc2ncnc3c2nnn3Cc2ccccc2)cc1	-1	60*	x	18	x	8
SMILES	HDAC3 inhib	PHOSPHO1 block	p97 ATPase inh	UBC9 SUMO inh	G6PDH counter	PfM18AAP inh
Cn1c(=O)c(C(=O)Nc2ncccc2O)c(O)c2ccccc21	3	82*	0	20	11	10
CCOc1ccccc1N1CC(C(=O)N(CC)CC(=O)Nc2ccc3c(c2)OCCO3)CC1=O (configuration not stated)	-3	x	x	x	x	x
CCOC(=O)[C@H]1[C@H]2COc3ccc(OC)cc3[C@@H]2N2C(=O)c3cc(C)ccc3NC(=O)[C@@]12C	0	x	x	x	x	x
O=C(COc1ccccc1)NCc1nnc2c3ccccc3c(-c3ccccc3)nn12	-4	-14	-2	5	-19	3
Cc1ccc(-c2n[nH]c(=S)n2C)cc1	x	94*	4	18	-2	19
OC1CCC(Nc2ncnc3sccc23)CC1 (configuration not stated)	-6	28	x	-8	x	0
CC1(C)NC(=O)N(CCC(=O)Nc2cc(C(F)(F)F)ccc2Cl)C1=O	6	x	x	x	x	x
Clc1ccccc1-c1nnc2sc(-c3ccncc3)nn12	-12	9	-2	3	0	-4
CCCCn1c(-c2csc3c2CCC(C)C3)n[nH]c1=S (configuration not stated)	14	84*	1	-32	4	3
C=CCn1c(SCC(=O)c2ccc(O)c(O)c2)nnc1-c1cccc(OC)c1	-4	x	x	x	x	x
CCCCCn1c(SCCN2CCOCC2)nc2c1c(=O)[nH]c(=O)n2C	3	69*	2	-3	-3	13
Cc1ccc(NC(=O)CCC(=O)c2cccs2)c(O)c1	x	35	0	21	x	6
Cc1ccc(-n2c(Cc3cccn3C)nnc2SCC(=O)NCc2ccco2)cc1	-2	78*	5	-3	0	8
Oc1c(C(c2ccco2)N2CCOCC2)sc2ncnn12 (configuration not stated)	x	90*	1	26	12	26
O=[N+]([O-])c1c(NCCCO)cc(Sc2nc3ccccc3s2)c2nonc12	1	-100	6	96	51*	-45
COc1ccc(NC(=O)C2CC(c3ccccc3Cl)=NO2)cc1 (configuration not stated)	7	34	x	-4	x	-5
O=C(Nc1ccc(NC(=O)N2CCN(c3ccccc3O)CC2)cc1)N1CCN(c2ccccc2O)CC1	4	36	x	-17	x	29*
CC1CCc2c(sc3ncn(Cc4ccc(C(=O)O)cc4)c(=O)c23)C1 (configuration not stated)	0	20	15*	14	10	-1
Cc1cc(/C([O-])=C(/C(=S)Nc2ccccc2)[n+]2ccccc2)c(C)n1-c1ccccc1	-5	44	6	11	6	16
Cc1[nH]c(=S)[nH]c(=O)c1Cc1ccccc1	1	34	1	14	-1	31*
O=C(NNc1ccnc2cc(Cl)ccc12)C1CCCCC1	3	24	0	14	0	4
COc1ccc(Cl)cc1C(=O)NCCCN1CCOCC1	6	14	x	14	x	-19
Cn1c(=O)c2c(nc(SCC(=O)O)n2Cc2cc3c(cc2Cl)OCO3)n(C)c1=O	11	64*	-1	23	10	10
COc1ccc2c(c1)CC/C(=C\Nc1ccc3c(c1)OCO3)C2=O	0	-6	-3	77	59*	-30
CC(Oc1ccc2c(-c3ccccc3)cc(=O)oc2c1)C(=O)NCCCn1ccnc1 (configuration not stated)	8	39	x	9	x	5
O=C(N/N=C/C=C/c1ccccc1[N+](=O)[O-])c1cccs1	8	-4	0	-8	-4	8

Screening data: PubChem BioAssay, several laboratories
